# Results as given in PubChem BioAssay.
# Several values for one entry are separate records, joined by “and”; a condition that tells them apart may be missing. Equal values may be shown once. Activity calls are given as the source filed them.
# How the values were obtained:
# [1] = A549 cell viability effects, profiling panel, calcein-AM fluorescence, 48 h, basal (AID 1162); conditions: higher = more signal
# [2] = adipocyte viability effects, profiling panel, cell-based, 3T3-L1 adipocytes, calcein-AM fluorescence, 48 h, basal (AID 1163); conditions: 3T3-L1 adipocytes viability, higher = more signal
# [3] = HepG2 cell viability effects, profiling panel, calcein-AM fluorescence, 48 h, basal (AID 1164); conditions: higher = more signal
# [4] = MM1S cell viability effects, profiling panel, calcein-AM fluorescence, 48 h, basal (AID 1165); conditions: higher = more signal;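 further: viability of MM1S multiple myeloma cells under basal unstimulated conditions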
# [5] = basal RPMI8226 viability, no added stimulus, profiling panel, cell-based, calcein-AM fluorescence, 48 h, PK04 Diversity Set (AID 1166); conditions: RPMI8226 myeloma viability, higher = more signal;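 further: cells grown under basal conditions without added stimulus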
# [6] = basal HepG2 mitochondrial membrane potential changes, profiling panel, cell-based, JC-1 fluorescence, 24 h, 100 nL compound (AID 1167); conditions: higher = more signal
# [7] = basal 3T3-L1 adipocyte mitochondrial potential changes, profiling panel, cell-based, JC-1 fluorescence, 3T3-L1 adipocytes, 24 h, 100 nL compound (AID 1168); conditions: JC-1 mitochondrial fluorescence, higher = more signal, called active from +8 up or from −8 down
# [8] = basal RPMI8226 mitochondrial membrane potential changes, profiling panel, cell-based, JC-1 fluorescence, 24 h, 100 nL compound (AID 1169); conditions: RPMI8226 myeloma, JC-1 mitochondrial potential fluorescence, higher = more signal
# [9] = basal MM1S mitochondrial membrane potential changes, profiling panel, cell-based, JC-1 fluorescence, 24 h, 100 nL compound (AID 1170); conditions: higher = more signal
# [10] = A549 lung cancer cell viability effects, profiling panel, resazurin fluorescence, 24 h, PK04 Diversity Set (AID 1171); conditions: higher = more signal, called active from +8 up or from −8 down
# Further: test concentration not given here.
SMILES,z-score [1],z-score [2],z-score [3],z-score [4],z-score [5],z-score [6],z-score [7],z-score [8],z-score [9],z-score [10]
Cc1ccc(S(=O)(=O)N[C@H]2COC(=O)[C@@H](C)COC(=O)[C@H](C)NC(=O)CC=C[C@H]2C)cc1,0.437,0.0608,-0.107,0.143,0.0608,0.125,0.198 (inactive),-0.137,0.894,1.57 (inactive)
C[N+](C)(C)CCCCCCNC(=O)[C@H]1C[C@H]2C(=O)N[C@@H](CCCC[N+](C)(C)C)C(=O)N2[C@H]1c1cccc(OCCO)c1,0.47 and -0.453,-0.32 and -0.34,0.427 and -0.245,0.0606 and -0.353,0.366 and 0.635,-0.112 and -1.53,0.418 (inactive) and 0.566 (inactive),-0.192 and 0.231,-0.644 and -0.272,-0.154 (inactive) and -0.311 (inactive)
C=CCN(CCCCC)C(=O)C(c1cccs1)N(CCOCCO)C(=O)/C=C\C(=O)O (stereo not given),0.457 and 0.414,0.314 and -0.158,0.341 and 0.976,1.85 and 1.71,0.025 and 0.586,0.69 and -0.139,1.03 (inactive) and 0.45 (inactive),0.0935 and -0.719,-0.512 and 0.0846,-0.186 (inactive) and -0.954 (inactive)
C#CCCCON=C1C[C@@H](O)[C@@H](O)[C@@H]2[C@@H]3C(=O)N(C4CCCCC4)C(=O)[C@@H]3CC[C@H]12,-0.0446,-0.277,1.15,0.471,-0.584,0.289,0.201 (inactive),0.515,-0.353,0.108 (inactive)
C=CCN(C(=O)C(c1cccs1)N(C(=O)/C=C\C(=O)O)C(C)(C)CO)C(C)(C)C (stereo not given),0.923 and 0.435,0.373 and 0.179,1.24 and 1.74,0.151 and 1.58,-0.161 and 0.234,1.04 and 1.38,0.19 (inactive) and 0.713 (inactive),-0.82 and 0.0107,0.0872 and 0.0595,-0.465 (inactive) and -0.596 (inactive)
C=CCN(CCCC)C(=O)C(c1cccs1)N(CCOCCO)C(=O)/C=C\C(=O)O (stereo not given),1.12 and 0.149,0.185 and -0.242,0.914 and 0.824,1.04 and 1.56,1.05 and -0.0726,0.644 and 1.03,0.713 (inactive) and 0.0219 (inactive),0.835 and 0.00316,-1.11 and -0.822,-0.557 (inactive) and -0.469 (inactive)
CCOC(=O)NN=C1C[C@@H](O)[C@@H](O)[C@@H]2[C@@H]3C(=O)N(Cc4ccc5c(c4)OCO5)C(=O)[C@@H]3CC[C@@H]12,1.24,-0.54,0.32,0.511,0.466,0.598,1.11 (inactive),0.612,-1.25,0.0533 (inactive)
C=C[C@H](OC)[C@@H](O)c1ccc(OCCO)cc1,-0.057 and 1.18,-0.367 and 0.0113,-0.485 and 0.98,-0.457 and 1.61,-0.179 and 0.542,-0.899 and 1.11,-0.433 (inactive) and -0.178 (inactive),-0.0855 and -0.21,0.412 and 1.06,-0.555 (inactive) and -0.0644 (inactive)
CO[C@@H]1COC(=O)[C@H](Cc2ccccc2)NC(=O)CC=C[C@@H](C)[C@H](OC)COC(=O)[C@@H](C)NC(=O)CC=C[C@H]1C,-0.0911 and -0.304,0.686 and -0.191,0.0488 and 1.09,0.144 and 0.329,0.173 and 1.12,0.999 and -0.15,0.67 (inactive) and 1.56 (inactive),0.645 and -0.266,0.452 and 0.623,0.632 (inactive) and 0.35 (inactive)
CO[C@H]1COC(=O)CC=C[C@H](C)[C@H](OC)COC(=O)[C@@H](C)COC(=O)CC=C[C@@H]1C,-0.26 and 0.27,0.0599 and 0.0256,0.0517 and 1.24,0.183 and 0.0455,-0.409 and 0.728,0.152 and 1.09,-0.317 (inactive) and 0.125 (inactive),-0.429 and 0.0879,0.688 and 0.438,0.211 (inactive) and -0.379 (inactive)
C=C[C@@H](OC)[C@H](O)c1ccc(OCCO)cc1,0.143 and 0.72,-0.434 and 0.971,0.124 and 0.628,0.663 and 0.916,-0.486 and 0.64,-0.244 and 0.904,0.36 (inactive) and -1.97 (inactive),-0.982 and -0.69,0.88 and -1.28,-0.133 (inactive) and -0.135 (inactive)
C[N+](C)(C)CCCCCCNC(=O)[C@H]1C[C@H]2C(=O)N[C@@H](CCCC[N+](C)(C)C)C(=O)N2[C@H]1c1ccc(O)cc1,-0.512 and 0.597,0.222 and -0.596,-1.45 and -0.367,-0.602 and 0.494,-0.149 and -0.0976,-1.34 and -0.105,0.913 (inactive) and 0.345 (inactive),-0.169 and 0.432,-0.657 and -0.528,-0.673 (inactive) and -0.0771 (inactive)
C=CCN(CCCC)C(=O)C1N(c2c(Cl)cccc2CO)C(=O)C2C(C(=O)O)C3C=CC21O3 (stereo not given),-0.313 and -0.498,1.21 and 1.63,-1.25 and -0.852,0.96 and 0.468,-0.497 and -0.251,-1.04 and -0.518,-0.291 (inactive) and 0.159 (inactive),0.0487 and -0.0566,0.488 and 0.599,-0.822 (inactive) and -0.0069 (inactive)
CC(CO)N1C(=O)[C@@H]2C3C(=O)OCCC=C[C@H]3OC23C=CCN(c2ccc(Cl)cc2)C(=O)[C@@H]13 (stereo not given in full),0.112 and -0.123,0.194 and 0.458,0.47 and 1.07,-0.725 and -0.182,0.622 and -0.222,0.242 and 0.0111,0.518 (inactive) and -0.689 (inactive),0.0601 and -0.811,0.936 and -0.274,0.189 (inactive) and 0.557 (inactive)
CCOC(=O)[C@H](Cc1ccccc1)NC(=O)CCC1CC(OC(=O)NCc2cccc3ccccc23)CC2(CCCC(COC(=O)NCCCN3CCCC3=O)O2)O1 (stereo not given in full),2.08,0.0309,-0.93,-0.0157,-0.178,0.397,0.17 (inactive),-0.195,-0.5,0.811 (inactive)
COC(=O)C1=C(C)N(Cc2ccccc2)C2=C(C(C)=O)[C@H](c3ccccc3)[C@@](O)(C(=O)OC)C(=O)N2[C@@H]1c1ccccc1,1.73 and 0.919,-0.0798 and 0.56,0.954 and 0.364,0.592 and 0.378,0.604 and 0.984,3.1 and 0.826,-1.09 (inactive) and 2.47 (inactive),-0.938 and -0.592,-0.444 and 0.924,1.78 (inactive) and 0.197 (inactive)
C=CCN(CCCCC)C(=O)C1N(c2c(Cl)cccc2CO)C(=O)C2C(C(=O)O)C3C=CC21O3 (stereo not given),0.91 and 0.677,1.58 and 0.498,-0.841 and -0.469,1 and 0.892,-1.09,-0.828 and -1.37,-0.438 (inactive) and -0.55 (inactive),0.0653 and 0.469,0.223 and 1.03,-1.5 (inactive) and -1.33 (inactive)
COCn1c2ccccc2c2nnc(C(C)=O)nc21,-0.337 and -0.197,0.745 and 0.622,-0.786 and -0.47,-0.32 and -0.151,-2.16 and -1.74,-2.92 and -0.761,0.0492 (inactive) and 0.883 (inactive),-0.79 and -0.473,-0.189 and -0.639,-0.181 (inactive) and -0.856 (inactive)
C=CCN(C(=O)C1N(CCCCCCO)C(=O)C2C(C(=O)O)C3C=CC21O3)C(C)(C)C (stereo not given),0.698 and -0.443,-0.356 and -0.171,0.159 and 0.187,0.576 and 0.13,-0.566 and -0.866,-0.872 and -0.997,-0.373 (inactive) and 0.302 (inactive),0.186 and 0.699,1.29 and 0.193,-0.0791 (inactive) and -0.385 (inactive)
C=CCN(CCCC)C(=O)C(c1cccs1)N(C(=O)/C=C\C(=O)O)c1ccc(CCO)cc1 (stereo not given),-0.178 and 0.505,-0.0575 and -0.458,0.267 and 1.02,1.72 and 1.52,0.657 and -0.192,0.484 and -0.279,-0.527 (inactive) and 0.0402 (inactive),-0.996 and 0.19,-0.874 and -0.407,0.0696 (inactive) and -0.0804 (inactive)
